Results filed as inconclusive are left out. Calls of active or inactive are those of the source. Calls come from the whole dose curve; as a rule, active = well fitted inhibition curve with a large enough effect; inconclusive = small, poorly fitted or top-dose-only effect; inactive = flat fitted curve, though single readings scatter.
Legend:
Assay in all cases: qHTS profiling for inhibitors of Plasmodium falciparum proliferation (AID 504749); note: nearly all actives have a fitted effect of over 60% in size
Details in all cases: P. falciparum in erythrocytes, SYBR Green DNA, 72 h; series mostly up to 28.7 µM
[1] = test system: ATS95
Procedure, shortened: (§1)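 Infected RBCs, 0.3% parasitemia/2.5% Hct final; cpd 72 h, 37 C, 5% CO2; lysis buffer with saponin/triton/SYBR Green I, o/n RT dark; FI 485/535; norm. to artemisinin (0.29 uM) and DMSO.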

[2] = test system: C2A
Procedure, shortened: as §1

[3] = test system: CP185
Procedure, shortened: as §1

[4] = test system: CP191
Procedure, shortened: as §1

[5] = test system: CP192
Procedure, shortened: as §1

[6] = test system: CP194
Procedure, shortened: as §1

[7] = test system: CP201
Procedure, shortened: as §1

[8] = test system: CP203
Procedure, shortened: as §1

[9] = test system: CP211
Procedure, shortened: as §1

[10] = test system: CP215
Procedure, shortened: as §1

Measured: outcome

CCOC(=O)C(CCc1ccccc1)NC(C)C(=O)N1Cc2ccccc2CC1C(=O)O (stereo not given)
inactive: [1] | [2] | [3] | [4] | [5] | [6] | [7] | [8] | [9] | [10]

CCc1cccc2c3c([nH]c12)[C@@](CC)(CC(=O)O)OCC3
inactive: [1] | [2] | [3] | [4] | [5] | [6] | [7] | [8] | [9] | [10]
